# Only some compounds are listed: those with a hit (about 4.9% of all), similar ones and a draw of the others.
# HSF1 inh – HSF1 inhibitors in luciferase reporter cells, primary screen, cell-based, NIH3T3, luminescence; NIH3T3-HGL HSE-luciferase, MG132-induced, luminescence 8 h; hits give low values; AID 2098, 2009; activity change, negative = inhibition, % at 7.5 µM (by protocol); hit rate 0.77% among 300,000;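 active = more than half of replicate wells show activity change below -50%, luminescence cut by over half; inconclusive = some wells, but at most half, below -50%; inactive = no replicate well below -50%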;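 note: luciferase reports HSF-1 transcriptional activity via heat shock element; 0% = median of DMSO wells and -100% = zero luminescence signal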
# MPTP block – mitochondrial permeability transition pore inhibitors, primary screen, biochemical, isolated mouse mitochondria, absorbance; Ca2+ swelling absorbance, 30 min; inhibition, % at 10 µM; hit rate 1.4% among 360,000; AID 602449, 2012;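 active = inhibition of 50% or more, scaled per plate between neutral and stimulator controls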;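 note: 0% = DMSO wells given calcium and 100% = 1 mM EGTA wells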
# dFosB activator – activators of delta FosB homodimer, primary screen, biochemical, fluorescence polarization, TAMRA-CDK5 oligo, single point; activation, % at 25 µM; purified delta FosB; percent of positive-control signal above neutral wells; Protein FosB (Mus musculus), P13346; hit rate 0.99% among 340,000;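 active = mean activation above about 17%, with every replicate also reaching it, limit read from the data, passing the limit was not always enough; inconclusive = only one of the two conditions met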
# Target sequence (P13346 whole entry, looked up): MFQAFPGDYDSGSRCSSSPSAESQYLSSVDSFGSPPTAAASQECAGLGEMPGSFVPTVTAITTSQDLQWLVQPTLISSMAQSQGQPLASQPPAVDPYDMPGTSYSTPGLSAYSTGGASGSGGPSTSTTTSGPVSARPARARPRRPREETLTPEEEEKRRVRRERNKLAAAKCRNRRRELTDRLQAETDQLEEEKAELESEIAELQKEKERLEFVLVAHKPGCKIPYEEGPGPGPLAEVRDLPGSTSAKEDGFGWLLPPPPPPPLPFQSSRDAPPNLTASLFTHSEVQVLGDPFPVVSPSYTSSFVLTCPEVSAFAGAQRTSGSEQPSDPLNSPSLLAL
# HSF1 activator – HSF-1 activators, primary screen, NIH3T3-HGL cells, MG132 stress, luminescence, single point; NIH3T3-HGL HSF-1 luciferase reporter, 8 h; 100% = twice DMSO control signal; activation, % at 9 µM; hit rate 1.7% among 300,000;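 active = mean replicate activation of at least 50% with a set share of replicates each reaching 50%; inconclusive = only one of those two conditions met; inactive = mean below 50% and too few replicates reaching it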;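 note: 0% = median of the neutral control wells and 100% = twice that signal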
# Platelet DG rel – inhibitors of platelet dense granule secretion, primary screen, cell-based, MLPCN, human platelets; human platelet-rich plasma, SFLLRN dense granule ATP release, luminescence; inhibition, %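 (compounds screened at 7.5 µM in platelet-rich plasma)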; hit rate 0.22% among 300,000;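 active = mean replicate score, as percent of positive control, at or above 50; inconclusive = mean below 50 but at least one replicate at or above 50; inactive = mean and every replicate below 50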
# HSP90 refold inh – HSP90 inhibitors, primary screen, cell lysate, luminescence. Heat shock protein HSP 90 (rabbit reticulocyte lysate; luciferase refolding). Rabbit reticulocyte lysate, luciferase refolding luminescence, 3 h. AID 1789, 2009. hit rate 0.91% among 290,000. inhibition, % at 5.6 µM;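 active = inhibition above the screen-wide mean plus 3 SD, computed separately per campaign, cut at about 16% in these data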;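 note: 0% = DMSO wells and 100% = 60 µM geldanamycin wells; inhibitors lower the luminescence because luciferase stays unfolded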
# Active calls of the source: *; u = inconclusive; x = no result given.
SMILES,HSF1 inh,MPTP block,dFosB activator,HSF1 activator,Platelet DG rel,HSP90 refold inh
COCOc1cc(O)c(C(=O)/C=C/c2ccccc2)c(OCOC)c1,150.6,-0.2,6.1,155.1*,-1.2,x
CC1C(=O)NN=C1C(=O)N/N=C\C(Br)=C\c1ccccc1 (stereo not given),153.2,-0.5,4.3,213.4*,4.3,-4.3
C[C@@]12C(=O)Nc3ccc(Br)cc3C(=O)N1[C@H]1c3cc(Cl)ccc3OC[C@@H]1[C@@H]2c1ccccc1,x,-0.4,24.6*,x,x,x
O=C(COC(=O)/C=C/c1ccccc1Cl)NCCNC(=O)COC(=O)/C=C/c1ccccc1Cl,-20.2,2.3,4.4,-21.1,-2.7,1.2
CCCCN(C(=O)c1cc(Cl)nc2ccccc12)c1c(N)n(CCCC)c(=O)[nH]c1=O,2.1,0.3,2.4,-14.3,-5.0,x
CNC(=O)/C(C#N)=C/c1ccc(-c2ccc(OC)cc2[N+](=O)[O-])o1,-89.3*,0.4,u,-90.8,1.5,2.5
Cc1nn(-c2ccccc2)c(N)c1C(O)(CSc1nccn1C)C(F)(F)F (stereo not given),-90.8*,0.2,5.0,-90.6,-7.3,-0.9
CCCCOc1ccc(S(=O)(=O)N2CCCCCC2)cc1,37.4,1.3,6.4,66.0*,1.0,-1.8
O=S(=O)(Nc1ccc(-c2ccc3nncn3n2)cc1)c1ccccc1Cl,-2.0,-0.8,5.5,-11.0,60.9*,x
CCCCCc1ccc(-c2cn(Cc3ccc(C)cc3)nn2)cc1,10.1,0.0,0.9,10.1,-0.7,1.7
CCOC(=O)C1=C(CN2CCN(C(=O)c3ccco3)CC2)NC(=O)NC1c1ccc(OC)cc1 (stereo not given),-88.3*,0.2,-5.0,-91.4,0.6,1.5
COc1ccc(/C=N/NC(=O)c2ccncc2)c(C(=O)O)c1OC,-1.4,0.8,-7.1,-4.2,-2.3,0.1
COC(=O)c1c(NC(=O)c2ccco2)sc(C)c1C,-0.7,4.2,-1.0,1.4,-4.3,-4.1
Cc1cccc(C(C#N)c2ccc(Cl)nn2)c1 (stereo not given),24.9,-2.7,-4.8,73.9*,0.6,0.0
CCCc1nc(SCC(=O)N2CCCCCC2)c2c(=O)n(C)c(=O)n(C)c2n1,0.9,x,x,-9.7,-14.8,-0.8
O/N=C\c1cccn1-c1nccs1,2.5,-3.8,7.1,22.0,2.5,-0.3
O=C(CNC(=O)c1ccccc1Cl)OCC(=O)N1CCc2ccccc21,27.2,1.5,-9.6,55.0*,2.5,-3.6
O=C1CSc2ccc(C(=O)NCC(c3ccco3)N3CCCCC3)cc2N1 (stereo not given),-1.0,-4.7,1.4,-6.5,-3.8,-2.0
Cc1cc(NC(=O)CSc2c3c(nc4ccccc24)CCC3)no1,57.0,-1.3,-2.5,72.3*,0.9,-1.1
O=C(NCc1cccnc1)/C(=C/c1ccc(-c2ccc(Cl)cc2)o1)S(=O)(=O)c1ccccc1,68.8,-1.8,-1.7,86.9*,-2.3,12.1
O=C(CC1CCCCC1)NCc1ccccn1,-90.4*,-0.5,-1.2,-91.7,6.8,-0.8
COc1cc(C(=O)OCn2nnc3ccccc3c2=O)cc(OC)c1OC,-0.8,-1.4,-11.5,-4.4,2.3,-4.8
CCCc1nc(SCC(=O)Nc2cc(C)on2)c2ccccc2n1,54.2,1.9,0.1,105.5*,-0.8,6.7
O=C(Nc1ccccc1F)C(=Cc1sc(N2CCOCC2)nc1-c1ccccc1)C(=O)Nc1ccccc1F,16.0,2.8,-9.9,63.9*,10.5,-4.9
COc1cccc(OC)c1C(=O)Nc1nc(-c2ccccc2)cs1,0.3,-0.5,-0.3,-14.6,1.6,6.2
SMILES,HSF1 inh,MPTP block,dFosB activator,HSF1 activator,Platelet DG rel,HSP90 refold inh
O=C1C2C3CC(C(Br)C3Br)C2C(=O)N1c1nccs1 (stereo not given),-3.6,2.1,x,0.5,-14.6,x
N#Cc1cccn1-c1nccs1,-86.4*,0.9,2.7,-89.1,4.3,2.2
CCOc1ccc2nc(SCc3ccccc3C#N)sc2c1,68.4,-0.9,-0.3,114.8*,-4.3,-1.3
CCOc1ccc(Cc2n[nH]c(=S)n2Cc2ccccc2)cc1,-2.1,4.5,-2.9,4.7,9.8,-0.3
O=C(NCCc1ccc(Cl)cc1)c1cc(S(=O)(=O)N2CCCCC2)c[nH]1,-0.3,-1.3,-8.2,9.8,-23.1,37.8*
CCOC(=O)C1CCC(=O)N1Cc1c[nH]c2ccccc12 (stereo not given),x,0.2,x,x,x,x
COc1ccc(OC)c(C(=O)/C=C/c2ccccc2C(F)(F)F)c1,158.5,-0.4,2.9,212.0*,-2.8,2.9
O=C(COC(=O)Cc1ccc(Cl)cc1)NCc1cccs1,x,-1.3,8.1,x,x,x
Cc1ccc(S(=O)(=O)/N=C(\c2ccc(F)cc2)n2c(C)nc3ccccc32)cc1,-6.7,0.5,-8.8,-4.1,51.7*,-0.3
CCOC(=O)c1ccc(Oc2nc(NC)nc(Nc3ccccc3)n2)cc1,-56.5*,2.2,7.2,-67.7,-3.1,3.8
OCC[C@H]1C[C@H](O)[C@@H](O)[C@@]2(Cc3ccccc3CO2)O1,x,-0.7,2.7,x,x,x
COc1ccc(C(c2sc3nc(C)nn3c2O)N2CCCCC2)cc1 (stereo not given),0.3,-0.7,1.6,5.0,58.9*,1.6
O=C(NC(CO)(CO)CO)c1coc(=O)c(Br)c1,14.3,-2.2,-3.3,65.2*,-5.2,1.6
COc1cccc(OCC(=O)O/N=C(\N)c2ccncc2)c1,5.9,0.9,-4.2,-8.3,3.2,0.5
C=CCNc1nc(NCc2ccc(N(C)C)cc2)c2sc(-c3ccccc3)cc2n1,x,4.5,x,x,x,x
Cc1ccc(Cn2cc(CN3CC(N(C)C)CS3(=O)=O)nn2)cc1 (stereo not given),x,0.2,x,x,x,x
O=C(Cc1ccc(F)cc1)NCCS(=O)(=O)N1CCN(c2cccc(Cl)c2)CC1,2.1,-0.4,-9.4,0.1,1.1,x
O=C(c1cc(COc2cccc(C(F)(F)F)c2)on1)N1CCCC1,x,0.9,x,x,x,x
COc1cc(CCC(=O)OCn2nnc3ccccc3c2=O)cc(OC)c1OC,-81.0*,-0.3,7.5,-84.4,5.9,2.7
CC(C)(C)OC(=O)N1CCC[C@H]1C(=O)N/N=C/c1ccc2nccnc2c1,-7.3,3.4,0.7,-5.6,-3.0,0.4
Nc1ccc2c(c1)OC1(CCCC1)O2,-89.2*,1.3,-0.1,-90.5,-8.0,4.6
COc1cc(NS(=O)(=O)c2ccc(NC(=O)/C=C/C(=O)O)cc2)nc(OC)n1,-71.9*,-1.7,1.6,-75.4,-11.9,-0.2

# Compound activity as filed in PubChem BioAssay.
